# Data: PubChem BioAssay (NCATS)
# Inconclusive results are not listed. Active and inactive are the calls of the source. Calls come from the whole dose curve; as a rule, active = well fitted curve in the direction sought with a large enough effect; inconclusive = small, poorly fitted or top-dose-only effect, or another doubt; inactive = no such curve, though single readings can be large; an effect the other way counts as inactive or inconclusive.
# Columns and labels:
# [1] = Quantitative High-Throughput drug screen in 47 multiple myeloma cell lines against the NCATS MIPE library collection: Delta47_JCRB cell viability assay (AID 1918925; note: nearly all actives have a fitted effect of over 45% in size)
# Outline: (§1)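 Primary qHTS used for cherry-picking: cells at 500/well, library compounds for 48 h (37C, 5% CO2), luminescent ATP assay.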
# [2] = Quantitative High-Throughput drug screen in 47 multiple myeloma cell lines against the NCATS MIPE library collection: AMO1_DSMZ cell viability assay (AID 1918927; note: nearly all actives have a fitted effect of over 30% in size)
# Outline: as §1
# [3] = Quantitative High-Throughput drug screen in 47 multiple myeloma cell lines against the NCATS MIPE library collection: ARP1_JJKsccF8 cell viability assay (AID 1918928; note: nearly all actives have a fitted effect of over 40% in size)
# Outline: (§2)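 Here, 48 h treatment with MIPE 4.0 agents at 37 °C preceded an ATP luminescence read. Plating density was 500 cells per well.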
# [4] = Quantitative High-Throughput drug screen in 47 multiple myeloma cell lines against the NCATS MIPE library collection: ARD_JJKsccE7 cell viability assay (AID 1918929)
# Outline: as §1
# [5] = Quantitative High-Throughput drug screen in 47 multiple myeloma cell lines against the NCATS MIPE library collection: KMM1_JCRB cell viability assay (AID 1918960); note: nearly all actives have a fitted effect of over 30% in size;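 for viability (% of DMSO): 100% = DMSO-treated cells and 0% = medium-only wells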
# Outline: as §2
# [6] = Quantitative High-Throughput drug screen in 47 multiple myeloma cell lines against the NCATS MIPE library collection: JIM3_ECACC cell viability assay (AID 1918963; note: nearly all actives have a fitted effect of over 35% in size)
# Outline: (§3)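 Myeloma cell lines, 500 cells per well, exposed to MIPE 4.0 library compounds for 48 h at 37C, 5% CO2. Viability from ATP by CellTiter-Glo luminescence; normalised to DMSO (100%) and media-only (0%) wells.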
# [7] = Quantitative High-Throughput drug screen in 47 multiple myeloma cell lines against the NCATS MIPE library collection: JIM1_ECACC cell viability assay (AID 1918964)
# Outline: as §1
# [8] = Quantitative High-Throughput drug screen in 47 multiple myeloma cell lines against the NCATS MIPE library collection: INA6_PLB cell viability assay (AID 1918965; note: nearly all actives have a fitted effect of over 55% in size)
# Outline: as §3
# [9] = Quantitative High-Throughput drug screen in 47 multiple myeloma cell lines against the NCATS MIPE library collection: H1112_PLB cell viability assay (AID 1918967; note: nearly all actives have a fitted effect of over 30% in size)
# Outline: as §1
# [10] = Quantitative High-Throughput drug screen in 47 multiple myeloma cell lines against the NCATS MIPE library collection: Karpas25_ECACC cell viability assay (AID 1918968; note: nearly all actives have a fitted effect of over 35% in size)
# Outline: as §1
# [11] = Quantitative High-Throughput drug screen in 47 multiple myeloma cell lines against the NCATS MIPE library collection: KMS27_JCRB cell viability assay (AID 1918970); note: nearly all actives have a fitted effect of over 30% in size
# Outline: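 ATP-based viability (CellTiter-Glo luminescence) is measured in cells treated 48 h with approved and investigational drugs at 37 °C. Controls are DMSO-only wells for full viability and media-only wells for none.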
# [12] = Quantitative High-Throughput drug screen in 47 multiple myeloma cell lines against the NCATS MIPE library collection: KMS12BM_JCRB cell viability assay (AID 1918971); note: nearly all actives have a fitted effect of over 35% in size
# Outline: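 Approved and investigational drugs from MIPE 4.0 were added by pin tool to 500 cells per well. After 48 hours at 37C, ATP-based CellTiter-Glo luminescence indicated remaining viability.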
# [13] = Quantitative High-Throughput drug screen in 47 multiple myeloma cell lines against the NCATS MIPE library collection: KMS12PE_JCRB cell viability assay (AID 1918972); note: nearly all actives have a fitted effect of over 30% in size
# Outline: as §3
# [14] = Quantitative High-Throughput drug screen in 47 multiple myeloma cell lines against the NCATS MIPE library collection: Karpas620_DSMZ cell viability assay (AID 1918959); note: nearly all actives have a fitted effect of over 30% in size
# Outline: as §3
# [15] = Quantitative High-Throughput drug screen in 47 multiple myeloma cell lines against the NCATS MIPE library collection: KMS20_JCRB cell viability assay (AID 1918973); note: nearly all actives have a fitted effect of over 45% in size
# Outline: as §1
# [16] = Quantitative High-Throughput drug screen in 47 multiple myeloma cell lines against the NCATS MIPE library collection: KHM11_PLB cell viability assay (AID 1918962); note: nearly all actives have a fitted effect of over 35% in size
# Outline: as §3
# [17] = Quantitative High-Throughput drug screen in 47 multiple myeloma cell lines against the NCATS MIPE library collection: JJN3_DSMZ cell viability assay (AID 1918966; note: nearly all actives have a fitted effect of over 50% in size)
# Outline: as §1
# [18] = Quantitative High-Throughput drug screen in 47 multiple myeloma cell lines against the NCATS MIPE library collection: EJM_DSMZ cell viability assay (AID 1918926; note: nearly all actives have a fitted effect of over 30% in size)
# Outline: as §1
# [19] = Quantitative High-Throughput drug screen in 47 multiple myeloma cell lines against the NCATS MIPE library collection: Karpas417_ECACC cell viability assay (AID 1918961); conditions: Karpas417 myeloma viability, CellTiter-Glo ATP luminescence, 48 h; viability (% of DMSO): at 45.8 µM (top of the series)
# Outline: as §3
# Potency is the fitted concentration of half-maximal effect.
compound,measurement,setting,value
O=c1cc(CN2CCOCC2)occ1OCCCCCSc1ccnc2cc(C(F)(F)F)ccc12,Potency,[1],6.62 µM (active)
same,Potency,[2],18.7 µM (active)
same,Potency,[3],20.9 µM (active)
same,Potency,[4],20.9 µM (active)
same,Potency,[5],13.2 µM (active)
same,Potency,[6],4.69 µM (active)
same,Potency,[7],18.7 µM (active)
same,Potency,[8],7.43 µM (active)
same,Potency,[9],833 nM (active)
same,Potency,[10],0.743 µM (active)
same,Potency,[11],20.9 µM (active)
same,Potency,[12],5.9 µM (active)
same,Potency,[13],16.6 µM (active)
Cc1c[nH]c(C=C2C(=O)Nc3ccccc32)c1CCC(=O)O,Potency,[1],inactive
same,Potency,[14],inactive
same,Potency,[5],18.7 µM (active)
COc1ccc2cc(-c3nc(-c4ccc(S(C)=O)cc4)[nH]c3-c3ccncc3)ccc2c1 (stereo not given),Potency,[1],16.6 µM (active)
same,Potency,[14],18.7 µM (active)
same,Potency,[5],23.5 µM (active)
same,Potency,[6],23.5 µM (active)
same,Potency,[8],14.8 µM (active)
same,Potency,[10],26.4 µM (active)
same,Potency,[15],7.43 µM (active)
C=C1C(=O)OC2C=C(C)CCC=C(C)CCC12 (stereo not given),Potency,[1],18.7 µM (active)
same,Potency,[2],18.7 µM (active)
same,Potency,[4],23.5 µM (active)
same,Potency,[14],14.8 µM (active)
same,Potency,[5],16.6 µM (active)
same,Potency,[16],inactive
same,Potency,[7],14.8 µM (active)
same,Potency,[8],16.6 µM (active)
same,Potency,[17],16.6 µM (active)
same,Potency,[10],20.9 µM (active)
same,Potency,[11],20.9 µM (active)
same,Potency,[12],20.9 µM (active)
same,Potency,[13],20.9 µM (active)
C=CCc1ccc(O)c(-c2ccc(O)c(CC=C)c2)c1,Potency,[1],18.7 µM (active)
same,Potency,[18],23.5 µM (active)
same,Potency,[2],23.5 µM (active)
same,Potency,[14],26.4 µM (active)
same,Potency,[6],20.9 µM (active)
same,Potency,[8],18.7 µM (active)
same,Potency,[11],23.5 µM (active)
same,Potency,[13],20.9 µM (active)
same,Potency,[15],23.5 µM (active)
CC(C)n1nc(-c2ccc3oc(N)nc3c2)c2c(N)ncnc21,Potency,[1],0.0059 µM (active)
same,Potency,[14],1.18 µM (active)
same,Potency,[6],0.0074 µM (active)
same,Potency,[8],0.0093 µM (active)
same,Potency,[12],0.0526 µM (active)
same,Potency,[15],0.0418 µM (active)
CC(C)[C@H](CO)Nc1nc(Nc2ccc(C(=O)O)c(Cl)c2)c2ncn(C(C)C)c2n1,Potency,[1],1.48 µM (active)
same,Potency,[16],14.8 nM (active)
same,Potency,[8],0.059 µM (active)
CC=C(C)C(=O)O[C@H]1C(C)=C[C@]23C(=O)[C@@H](C=C(CO)[C@@H](O)[C@]12O)[C@H]1[C@@H](C[C@H]3C)C1(C)C,Potency,[1],5.26 µM (active)
same,Potency,[2],18.7 µM (active)
same,Potency,[4],11.8 µM (active)
same,Potency,[5],11.8 µM (active)
same,Potency,[19],209 nM (active)
same,Potency,[16],3720 nM (active)
same,Potency,[6],18.7 µM (active)
same,Potency,[8],0.0066 µM (active)
same,Potency,[9],526 nM (active)
same,Potency,[11],9.35 µM (active)
same,Potency,[13],18.7 µM (active)
O=c1c(-c2ccc(O)cc2)coc2cc(OC3O[C@H](CO)[C@H](O)[C@H](O)[C@H]3O)cc(O)c12 (stereo not given in full),Potency,[1],3.72 µM (active)
same,Potency,[2],inactive
same,Potency,[3],18.7 µM (active)
same,Potency,[6],4.69 µM (active)
same,Potency,[7],inactive
same,Potency,[8],10.5 µM (active)
same,Potency,[10],3.32 µM (active)
same,Potency,[11],inactive
Cn1c(N2CCCCS2(=O)=O)nc(C(=O)NCc2ccc(F)cc2)c(O)c1=O,Potency,[1],inactive
same,Potency,[18],inactive
same,Potency,[5],inactive
same,Potency,[16],inactive
same,Potency,[6],inactive
same,Potency,[8],inactive
same,Potency,[9],inactive
same,Potency,[13],20.9 µM (active)
same,Potency,[15],inactive
C[C@H](NC(=O)c1sccc1OCc1ccc(Cl)cc1)c1ccccc1,Potency,[1],20.9 µM (active)
same,Potency,[14],inactive
same,Potency,[5],inactive
same,Potency,[8],26.4 µM (active)
same,Potency,[11],inactive
same,Potency,[12],18.7 µM (active)
same,Potency,[13],inactive
Cc1ccc(C(C)(O)c2nc3ccccc3s2)c(C)c1 (stereo not given),Potency,[1],inactive
same,Potency,[2],20.9 µM (active)
same,Potency,[4],inactive
same,Potency,[14],inactive
same,Potency,[5],inactive
same,Potency,[19],inactive
same,Potency,[6],inactive
same,Potency,[8],inactive
same,Potency,[10],inactive
same,Potency,[13],inactive
same,Potency,[15],inactive
CCCCCN(C)CCC(O)(P(=O)(O)O)P(=O)(O)O,Potency,[18],inactive
same,Potency,[14],inactive
same,viability (% of DMSO),[19],78.6% (active)
same,Potency,[16],inactive
same,Potency,[6],inactive
same,Potency,[7],inactive
same,Potency,[8],inactive
same,Potency,[11],inactive
CC(=NNC(=S)N1CCC1)c1ccccn1,Potency,[18],inactive
same,Potency,[2],0.001 µM (active)
same,Potency,[4],0.001 µM (active)
same,Potency,[19],inactive
same,Potency,[6],inactive
same,Potency,[8],inactive
same,Potency,[9],inactive
same,Potency,[10],inactive
same,Potency,[11],0.001 µM (active)
same,Potency,[12],0.0042 µM (active)
same,Potency,[13],0.001 µM (active)
COc1ccc(-n2c(C)c([N+](=O)[O-])c3ccc(O)cc32)cc1,Potency,[14],inactive
same,Potency,[5],inactive
same,Potency,[16],inactive
same,Potency,[6],inactive
same,Potency,[9],inactive
same,Potency,[10],26.4 µM (active)
O=C(O)c1cc(O)c2c(c1)C(=O)c1cccc(O)c1C2=O,Potency,[3],34 µM (active)
same,Potency,[4],inactive
same,Potency,[6],inactive
same,Potency,[9],inactive
same,Potency,[13],inactive
